Results reported in PubChem BioAssay (NCATS).
Results filed as inconclusive are left out. Values without a mark were called inactive. Calls of active or inactive are those of the source. The call rests on the fitted dose curve; in most records, active means well fitted inhibition curve with a large enough effect; inconclusive means small, poorly fitted or top-dose-only effect; inactive means flat fitted curve, though single readings scatter.

system: P94_40; assay: qHTS profiling for inhibitors of Plasmodium falciparum proliferation (AID 504749); further: nearly all actives have a fitted effect of over 60% in size;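 on activity, negative = inhibition: 0% = DMSO vehicle and full inhibition = artemisinin control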; settings: P. falciparum in erythrocytes, SYBR Green DNA, 72 h; series mostly up to 28.7 µM; activity, negative = inhibition: at the top concentration
Outline: (§1)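 Three-day growth assay of blood-stage parasites in erythrocytes (0.3% parasitemia, 2.5% hematocrit) at 37 C, 5% CO2, quantified by SYBR Green DNA staining after overnight detergent lysis.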
Potency means the concentration at half of the fitted maximal effect.

| Compound | activity, negative = inhibition [%] | Potency |
| --- | --- | --- |
| NC(=O)C1CC2(NC(=O)NC2=O)c2cc(F)ccc2O1 (stereo unspecified) | -4.51 | – |
| CN1[C@@H]2CC[C@@H]1CC(OC(=O)[C@H](CO)c1ccccc1)C2 (stereo partly specified) | 1.21 | – |
| CC[C@@]1(O)C[C@H](O[C@H]2C[C@@H](N(C)C)[C@@H](O[C@H]3C[C@@H](O)[C@@H](O[C@H]4CCC(=O)[C@@H](C)O4)[C@@H](C)O3)[C@@H](C)O2)c2c(cc3c(c2O)C(=O)c2c(O)cccc2C3=O)[C@H]1C(=O)OC | – | 158 nM (active) |
| CCCCCCCCCCCC(=O)OCC(O)C1OCC(O)C1O (stereo unspecified) | 4.46 | – |
| C/C1=C2/[N-]C(C(CC(N)=O)[C@@]2(C)CCC(=O)NCC(C)OP(=O)([O-])O[C@H]2[C@@H](O)[C@@H](n3cnc4cc(C)c(C)cc43)O[C@@H]2CO)[C@]2(C)N=C(/C(C)=C3N=C(/C=C4N=C1C(CCC(N)=O)C\4(C)C)[C@@H](CCC(N)=O)[C@]\3(C)CC(N)=O)[C@@H](CCC(N)=O)[C@]2(C)CC(N)=O.CC(=O)O.[Co] (stereo partly specified) | -7.53 | – |
| CC1(C)OC[C@@H]2O[C@@]3(C(=O)O)OC(C)(C)O[C@@H]3[C@@H]2O1 | 9.54 | – |
| Cc1ccccc1N1C(=O)c2cc(N)ccc2N/C1=C\F | -4.24 | – |
| CCC(C(=O)O)C1OC(C(C)C(O)C(C)C(=O)C(CC)C2OC3(C=CC(O)C4(CCC(C)(C5CCC(O)(CC)C(C)O5)O4)O3)C(C)CC2C)C(C)CC1C (stereo unspecified) | – | 70.8 nM (active) |
| O=C1C(I)=CC(=C(c2cc(I)c(O)c(I)c2)c2ccccc2C(=O)O)C=C1I | -0.492 | – |
| NC(=O)NC(CCC(=O)O)C(=O)O (stereo unspecified) | -10.1 | – |
| COC1CC2CCC(C)[C@](O)(O2)C(=O)C(=O)N2CCCCC2C(=O)OC(C(C)CC2CCC(O)C(OC)C2)CC(=O)C(C)/C=C(/C)C(O)C(OC)C(=O)C(C)CC(C)C=CC=C/C=C\1C (stereo partly specified) | – | 1410 nM (active) |
| CC(=O)OCC(=O)[C@@]1(O)CCC2C3C[C@H](C)C4=CC(=O)C=CC4(C)C3C(O)CC21C (stereo partly specified) | 5.85 | – |
| CN[C@H](C)CCC=C(C)C | – | 178 nM (active) |
| CC1(C)C2CC[C@]1(C)[C@@H](O)C2 | -8.14 | – |
| OCC1O[C@H](Oc2ccc(O)cc2)C(O)C(O)C1O (stereo partly specified) | 1.09 | – |
| Nc1nc(F)nc2c1ncn2[C@@H]1O[C@H](CO)[C@@H](O)[C@H]1O | 12.3 | – |
| CC1OC(OC2CCC3(C)C(CCC4C3CC(O)C3(C)C(C5=CC(=O)OC5)CCC43O)C2)CC(O)C1OC1CC(O)C(OC2CC(O)C(OC3OC(CO)C(O)C(O)C3O)C(C)O2)C(C)O1 (stereo unspecified) | -3.04 | – |
| CC1OC(OCC2OC(Oc3c(-c4ccc(OCCO)c(OCCO)c4)oc4cc(OCCO)cc(O)c4c3=O)C(O)C(O)C2O)[C@@H](O)C(O)C1O (stereo partly specified) | -14.1 | – |

system: PAD; assay: as above; settings: P. falciparum in erythrocytes, SYBR Green DNA, 72 h; series mostly up to 28.7 µM; activity, negative = inhibition: at the top concentration
Outline: as §1

| Compound | activity, negative = inhibition | Potency |
| --- | --- | --- |
| CCCCCCCCCCCCCCCC(=O)OC[C@H](O)[C@H]1OC[C@@H](O)[C@@H]1O | 6.86% | – |
| CCCCC(=O)OCC(=O)[C@]1(O)Cc2c(O)c3c(c(O)c2[C@H](OC2CC(NC(=O)C(F)(F)F)C(O)C(C)O2)C1)C(=O)c1c(OC)cccc1C3=O (stereo partly specified) | – | 2240 nM (active) |
| C[C@H]1OC(OC2C(O)[C@@H](O)C(OC3C(O)[C@@H](O)C(O)O[C@@H]3CO)O[C@@H]2CO)[C@H](O)C(O)C1N[C@H]1C=C(CO)[C@@H](O)[C@H](O)C1O (stereo partly specified) | 11.8% | – |
| CCN(CC)CC(=O)Nc1c(C)cc(C)cc1C | 0.949% | – |
| CC(=O)N[C@H]1[C@H](O[C@@H]2c3ccc(c(Cl)c3)Oc3cc4cc(c3O[C@@H]3O[C@H](CO)[C@@H](O)[C@H](O)C3C)Oc3ccc(cc3Cl)C[C@H]3NC(=O)[C@@H](N)c5ccc(O)c(c5)Oc5cc(O)cc(c5)[C@H](NC3=O)C(=O)N[C@H]4C(=O)N[C@H]3C(=O)N[C@@H]2C(=O)N[C@@H](C(=O)O)c2cc(O)cc(O[C@H]4O[C@H](CO)[C@@H](O)C(O)[C@@H]4O)c2-c2cc3ccc2O)O[C@H](CO)[C@@H](O)[C@@H]1O (stereo partly specified) | 1.36% [at 12.8 µM] | – |
| NC(=O)c1ncn(C2OC(CO)C(O)C2O)c1N (stereo unspecified) | 11.7% | – |
| C[C@H]1[C@@H](OC(=O)CCC(=O)O)OC2OC3(C)CC[C@H]4[C@H](C)CC[C@@H]1[C@@]24OO3 (stereo partly specified) | – | 5.6 nM (active) |
| CC1(Cn2ccnn2)[C@H](C(=O)O)N2C(=O)C[C@H]2S1(=O)=O (stereo partly specified) | 3.85% | – |
| CN(C)CC/C=C1\c2ccccc2COc2ccc(CC(=O)O)cc21 | 8.84% | – |
| OCCN1CC(O)C(O)C(O)C1CO (stereo unspecified) | -1.09% | – |
| CC(CCC(=O)O)C1CCC2C3C(=O)C[C@@H]4CC(=O)CC[C@@]4(C)C3CC(=O)[C@]12C (stereo partly specified) | -6.92% | – |
| C[n+]1c2cc(N)ccc2cc2ccc(N)cc21 | – | 1000 nM (active) |
| O=C(OC[C@@H]1O[C@@](O)(COC(=O)c2cccnc2)[C@H](OC(=O)c2cccnc2)[C@H]1OC(=O)c1cccnc1)c1cccnc1 | 4.51% | – |
| O=[N+]([O-])O[C@H]1CO[C@H]2[C@@H]1OC[C@H]2O | 4.36% | – |
| COc1cccc(OC)c1C(=O)NC1C(=O)N2C1SC(C)(C)C2C(=O)O (stereo unspecified) | 9.67% | – |
| NC[C@@H]1O[C@H](OC2[C@@H](CO)O[C@@H](OC3[C@H](O)[C@H](N)C[C@H](N)[C@H]3OC3O[C@H](CO)[C@@H](O)[C@H](O)[C@@H]3N)[C@H]2O)C(N)[C@H](O)[C@@H]1O (stereo partly specified) | 5.24% | – |
| Cc1ccc(S(=O)(=O)NC(=O)NC(C)Cc2ccccc2)cc1 (stereo unspecified) | 0.261% | – |
| OCCOC[C@H]1O[C@H](OCCO)[C@H](OCCO)[C@@H](OCCO)[C@@H]1OCCO (tested in a mixture with another compound) | 8% | – |
| C[S+](C)CC[C@H](N)C(=O)O | -12.8% | – |

| Compound | activity, negative = inhibition | Potency |
| --- | --- | --- |
| CC[C@@H]1/C=C(\C)C[C@H](C)C[C@H](OC)[C@H]2O[C@@](O)(C(=O)C(=O)N3CCCC[C@H]3C(=O)O[C@H](/C(C)=C/[C@@H]3CC[C@H](Cl)[C@H](OC)C3)[C@H](C)[C@@H](O)CC1=O)[C@H](C)C[C@@H]2OC | 5.02% | – |
| NC(=O)C1CC2(NC(=O)NC2=O)c2cc(F)ccc2O1 (stereo unspecified) | 5.49% | – |
| CN1[C@@H]2CC[C@@H]1CC(OC(=O)[C@H](CO)c1ccccc1)C2 (stereo partly specified) | 9.33% | – |
| CC[C@@]1(O)C[C@H](O[C@H]2C[C@@H](N(C)C)[C@@H](O[C@H]3C[C@@H](O)[C@@H](O[C@H]4CCC(=O)[C@@H](C)O4)[C@@H](C)O3)[C@@H](C)O2)c2c(cc3c(c2O)C(=O)c2c(O)cccc2C3=O)[C@H]1C(=O)OC | – | 178 nM (active) |
| CCCCCCCCCCCC(=O)OCC(O)C1OCC(O)C1O (stereo unspecified) | 7.22% | – |
| C/C1=C2/[N-]C(C(CC(N)=O)[C@@]2(C)CCC(=O)NCC(C)OP(=O)([O-])O[C@H]2[C@@H](O)[C@@H](n3cnc4cc(C)c(C)cc43)O[C@@H]2CO)[C@]2(C)N=C(/C(C)=C3N=C(/C=C4N=C1C(CCC(N)=O)C\4(C)C)[C@@H](CCC(N)=O)[C@]\3(C)CC(N)=O)[C@@H](CCC(N)=O)[C@]2(C)CC(N)=O.CC(=O)O.[Co] (stereo partly specified) | 2.95% | – |
| CC1(C)OC[C@@H]2O[C@@]3(C(=O)O)OC(C)(C)O[C@@H]3[C@@H]2O1 | 7.11% | – |
| Cc1ccccc1N1C(=O)c2cc(N)ccc2N/C1=C\F | -2.82% | – |
| CCC(C(=O)O)C1OC(C(C)C(O)C(C)C(=O)C(CC)C2OC3(C=CC(O)C4(CCC(C)(C5CCC(O)(CC)C(C)O5)O4)O3)C(C)CC2C)C(C)CC1C (stereo unspecified) | – | 224 nM (active) |
| O=C1C(I)=CC(=C(c2cc(I)c(O)c(I)c2)c2ccccc2C(=O)O)C=C1I | -7.14% | – |
| NC(=O)NC(CCC(=O)O)C(=O)O (stereo unspecified) | 11.9% | – |
| COC1CC2CCC(C)[C@](O)(O2)C(=O)C(=O)N2CCCCC2C(=O)OC(C(C)CC2CCC(O)C(OC)C2)CC(=O)C(C)/C=C(/C)C(O)C(OC)C(=O)C(C)CC(C)C=CC=C/C=C\1C (stereo partly specified) | – | 1260 nM (active) |
| CC(=O)OCC(=O)[C@@]1(O)CCC2C3C[C@H](C)C4=CC(=O)C=CC4(C)C3C(O)CC21C (stereo partly specified) | -4.74% | – |
| CN[C@H](C)CCC=C(C)C | – | 178 nM (active) |
| CC1(C)C2CC[C@]1(C)[C@@H](O)C2 | 10.9% | – |
| OCC1O[C@H](Oc2ccc(O)cc2)C(O)C(O)C1O (stereo partly specified) | 2.78% | – |
| Nc1nc(F)nc2c1ncn2[C@@H]1O[C@H](CO)[C@@H](O)[C@H]1O | 2.37% | – |
| CC1OC(OC2CCC3(C)C(CCC4C3CC(O)C3(C)C(C5=CC(=O)OC5)CCC43O)C2)CC(O)C1OC1CC(O)C(OC2CC(O)C(OC3OC(CO)C(O)C(O)C3O)C(C)O2)C(C)O1 (stereo unspecified) | 0.437% | – |
| CC1OC(OCC2OC(Oc3c(-c4ccc(OCCO)c(OCCO)c4)oc4cc(OCCO)cc(O)c4c3=O)C(O)C(O)C2O)[C@@H](O)C(O)C1O (stereo partly specified) | -0.807% | – |
